# Experimental data reported in PubChem BioAssay (NCI).
# Several values for one entry are separate records, joined by “and”; a condition that tells them apart may be missing. Equal values may be shown once. The panel holds about 83,000 compounds, 20% with a hit somewhere; the sample as a whole holds those more often.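 Growth was measured after 48 h exposure to one concentration of compound in 96-well plates. Values under 10 count as active.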 Activity calls are given as the source filed them.
# Test system: MDA-MB-468 breast
# Test: NCI-60 one-dose screen, 48 h (100 = growth as untreated, 0 = no growth, -100 = all killed)
# Settings: 10 µM unless noted
row,SMILES,growth
1,CC1=C(CNO)C2=C(C)C3(CC3)[C@@](C)(O)C(=O)C2=C1,-62.9% (active)
2,CC(CC(C#N)(c1ccccc1)c1ccccc1)N1CCOCC1 (stereo unspecified),107% (inactive)
3,CC[C@H](C)[C@H](NC(=O)[C@H]1CCCCN1C)C(=O)N(C)[C@H](CC(=O)c1nc(C(=O)N[C@@H](Cc2ccccc2)C[C@H](C)C(=O)O)cs1)C(C)C,62.3% (inactive)
4,O=C(N/N=C/c1ccc([N+](=O)[O-])o1)c1cc([N+](=O)[O-])cc([N+](=O)[O-])c1O,92.1% (inactive)
5,O=CN1N=C(c2ccccc2)CC1c1sc(N(CCCl)CCCl)nc1Cl (stereo unspecified),94% (inactive)
6,COC(=O)C1=CCCN(C)C1,105% (inactive) and 92.8% (inactive)
7,C[C@@H]1O[C@@H](O[C@H]2CC[C@@]3(C)[C@H](CCC4[C@@H]3C(O)C[C@]3(C)[C@@H](c5ccc(=O)oc5)CC[C@]43O)C2)[C@H](O)[C@H](O)[C@H]1O (stereo partly specified),-59.8% (active)
8,O=C(O)C(F)F,91.4% (inactive)
9,CSc1cc(/C=C(\C)[C@@H]2C[C@@H]3O[C@]3(C)CCC[C@H](C)[C@H](O)[C@@H](C)C(=O)C(C)(C)[C@@H](O)CC(=O)O2)n(CCNC(=O)OC(C)(C)C)n1,66% (inactive)
10,C=CC(=O)NC(O)C(Cl)(Cl)Cl (stereo unspecified),121% (inactive)
11,Nc1cccc(CC(=O)Nc2ccc(S(=O)(=O)F)cc2)c1,90.2% (inactive)
12,N[C@@H](CCC(=O)CCl)C(=O)O,102% [20 µM] (inactive)
13,CC[C@H](C)[C@@H]([C@@H](CC(=O)N1CCC[C@H]1[C@H](OC)[C@@H](C)C(=O)N[C@H](C)[C@@H](O)c1ccccc1)OC)N(C)C(=O)[C@@H](NC(=O)[C@@H](NC)C(C)C)C(C)C,37% (inactive)
14,CC[C@H](C)[C@H]1O[C@]2(C=C[C@@H]1C)C[C@@H]1C[C@@H](C/C=C(\C)[C@@H](O[C@H]3C[C@H](OC)[C@@H](O[C@H]4C[C@H](OC)[C@@H](NC)[C@H](C)O4)[C@H](C)O3)[C@@H](C)/C=C/C=C3\CO[C@@H]4[C@H](O)C(C)=C[C@@H](C(=O)O1)[C@]34O)O2,-68.8% (active)
15,COc1cc(NCCCN=C(N)N)c2ncccc2c1,-37.1% (active)
16,COc1ccc(OC)c(/C=C(/C)[N+](=O)[O-])c1,-40.8% (active)
17,O=C(CC1(O)C(=O)Nc2ccccc21)c1ccc(C(=O)NCC2CCC3(CC2)OOC2(CCCCC2)OO3)cc1 (stereo unspecified),53.7% (inactive)
18,CO/N=C1\CC[C@]2(C)[C@H]3CC[C@]4(C)C(=O)CC[C@H]4[C@@H]3C[C@@H]3SC(N)=N[C@@]32C1,88.8% (inactive)

row,SMILES,growth
1,O=[As](O)(O)c1ccccc1[As](=O)(O)O,99.7% (inactive)
2,N#CCc1ccc(CC#N)cc1,100% (inactive)
3,C[C@@H]1CC[C@@H]2[C@@H]1[C@H](OC(=O)/C=C/C1CCCCC1)[C@]1(C3CCCCC3)C[C@@H](OC(=O)CO)[C@@]2(C)O1,59.5% (inactive)
4,O=C1N[C@@H]2[C@@H](O)[C@@H](O)[C@H](O)C[C@H]2c2cc3c(c(O)c21)OCO3,-45.8% (active)
5,CC1=C(CCCOC(=O)CN)C2=C(C)C3(CC3)[C@@](C)(O)C(=O)C2=C1,20.2% (inactive)
6,O=C(N/N=C\c1ccc(N(CCCl)CCCl)cc1)c1cccc([N+](=O)[O-])c1,68.1% (inactive)
7,CCCCC1(CCC)C(=O)NC(=S)NC1=O,98.7% (inactive)
8,c1ccc(CCN2CCCCC2Cc2ccccc2)cc1 (stereo unspecified),103% (inactive)
9,COc1ccc(-c2ccc(OC)c(OC)c2OC)cc1,-20.7% (active)
10,CNC(=O)Oc1cccc(OC)c1,106% (inactive)
11,CC(CC1CCCCC1)NCc1ccccc1 (stereo unspecified),102% (inactive)
12,CN1CCC2(CC1)C(C#N)C(=O)NC(=O)C2C#N (stereo unspecified),102% (inactive)
13,CCN(CC)c1ccc(C=C2C(=O)NC(=S)NC2=O)cc1,74.2% (inactive)
14,Clc1ccc(COC(Cn2ccnc2)c2ccc(Cl)cc2Cl)c(Cl)c1 (stereo unspecified),33.3% (inactive)
15,C[S+]1C=Cc2ccccc2C1c1ccc(Cl)cc1 (stereo unspecified),-40.7% (active)
16,COc1cc(C2C3=C(CCCC3=O)N(CCO)c3cc4c(cc32)CCC4)cc(OC)c1OC (stereo unspecified),93.8% (inactive)
17,COC(=O)C[Se]C(=O)c1ccccc1OC(C)=O,34.8% (inactive)
18,CC(=O)O[C@@H]1C[C@H]2O[C@@H]3C=C(C)CC[C@]3(C)[C@]1(C)[C@]21CO1,39.3% (inactive)
